# Bioassay records from PubChem BioAssay.
# The list is not random: actives were taken first. Their share in the collection is about 10%.
# Pf growth 48h – inhibits P. falciparum growth in the first generation, 48 h; P. falciparum luciferase growth in erythrocytes, 48 h; Potency, µM (titrated, usually from 28.7 µM), hits mostly inhibitors; actives 5.9% (n = 310,000); AID 504832
#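 Compounds are pin-transferred into medium, infected erythrocytes (2% hematocrit, 0.1% parasitemia final) are added, and plates sit one parasite generation at 37 C in 5% CO2. Detection reagent is then added and luminescence measured.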
# SARS PLpro yeast – SARS-CoV PLP inhibition in yeast; S. cerevisiae expressing SARS-CoV PLpro, growth rescue; Potency, µM (titrated, usually from 32.9 µM), usual class: activators; actives 0.19% (n = 330,000); AID 485353; calls by dose curve; also: nearly all actives have a fitted effect of over 55% in size
# NS1 inh – influenza NS1 inhibition | actives 0.4% (n = 270,000) | AID 2326 | Potency, µM (series often up to 46.1 µM); calls by dose curve; also: actives are rising curves; nearly all actives have a fitted effect of over 50% in size
#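 S. cerevisiae expressing influenza A NS1, grown in glucose, washed, then diluted 1:100 into pH 6.0 -URA galactose medium with 23 nl compound. Growth recovery read as OD600; NS1-free strain serves as control.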
# Pf growth 96h – P. falciparum growth inhibition at 96 hours. AID 504834. Potency, µM (highest dose often 28.7 µM), most hits filed as inhibitors. actives 6.9% (n = 320,000). P. falciparum luciferase reporter growth, 96 h
#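 Erythrocytes infected with luciferase-expressing P. falciparum were dispensed at 2% hematocrit and 0.05% parasitemia (final), then incubated with compounds 96 hours at 37 C in 5% CO2. Luminescence after detection reagent addition reported growth.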
# A number is an active result; n = inactive; u = inconclusive; x = no result given; [ ] = dose if it differs, or a comment. Unless noted, calls follow the shape of the dose curve; as a rule, active = well fitted inhibition curve with a large enough effect; inconclusive = small, poorly fitted or top-dose-only effect, or another doubt; inactive = no such curve, though single readings can be large or run the other way.
SMILES,Pf growth 48h,SARS PLpro yeast,NS1 inh,Pf growth 96h
O=S(=O)(CC(CN1CCCC1)N1CCCC1)c1ccc2ccccc2c1 (stereo unspecified),u,n,n,4.1µM
O=C(NC(=S)Nc1cc(-c2nc3ccccc3[nH]2)ccc1Cl)c1ccc2c(c1)OCO2,4.65µM,n,n,u
Cc1ccc(NS(=O)(=O)c2cc(-c3cc(C)no3)ccc2C(C)C)nc1,n,n,n,n
O=C(O)CC[C@H](NC(=O)c1ccccc1C(=O)O)C(=O)O,x,x,n,x
CCN(C(=O)COC(=O)c1ccc(F)c(S(=O)(=O)N2CCOCC2)c1)C1CCS(=O)(=O)C1 (stereo unspecified),n,n,n,n
CC(C(=O)N(C)C1CCS(=O)(=O)C1)N1C(=O)/C(=C/c2ccc(F)cc2)SC1=S (stereo unspecified),13µM,n,n,12µM
O=C(Cc1ccccc1[N+](=O)[O-])NCCCc1ccccc1,n,n,n,u
COCCn1c(C)cc(C(=O)COC(=O)c2ccc(S(=O)(=O)N(C)C)cc2)c1C,x,n,x,x
COc1ccc(/C=N/Nc2snc(SC)c2C#N)cc1OC,4.1µM,n,n,n
CCCCN(C(=O)COC(=O)c1ccc(C=O)cc1)c1c(N)n(CCC)c(=O)[nH]c1=O,u,n,x,u
COc1c(C)cc(C(=O)C2CCCN(C(=O)c3cc(C4CC4)[nH]n3)C2)cc1C (stereo unspecified),u,n,n,u
CN1CCN(S(=O)(=O)c2ccc(NC(=O)c3cccs3)cc2)CC1,n,x,n,n
O=C(COC(=O)CNC(=O)c1ccccc1)NC(=O)NC1CCCCC1,x,n,x,x
Cc1cc(O)c(C(C)C)cc1Cl,u,x,x,15.1µM
COc1ccc(CC(=O)O/N=C(\N)Cc2cccc3ccccc23)cc1,u,n,n,11.7µM
Cn1c(SCc2cccc(Br)c2)nnc1-c1ccncc1,n,n,n,u
COc1ccc(CCNC(=O)C2=CCN(S(=O)(=O)c3ccc(F)cc3)CC2)cc1OC,n,n,n,n
CCOC(=O)N1CCN(C(=O)COC(=O)c2ccc(Cl)nc2)CC1,x,n,x,x
CCN(CC(=O)Nc1c(F)cccc1F)C(=O)Cc1csc(-c2ccccc2)n1,n,n,x,n
O=C(Nc1ccncc1)c1ccc(Cl)c(S(=O)(=O)N2CCc3ccccc32)c1,3.29µM,n,x,3.7µM
COc1cc2c(cc1OC)CN(c1nc(CN3CCCCC3)nc3sc4c(c13)CCCC4)CC2,3.3µM,n,n,1.9µM
CCOc1ccc(CNC(=O)c2nnc(CS(=O)(=O)c3ccccc3)o2)cc1OC,4.7µM,n,n,u
COc1ccc(-c2csc(/C(C#N)=C\c3ccc(O)c([N+](=O)[O-])c3)n2)cc1OC,8.3µM,n,n,u
O=C(COc1ccccc1)Nc1cc(NC(=O)COc2ccccc2)cc(C(=O)O)c1,n,n,n,u
CC(C)NC(=O)CN(C(=O)CCC(=O)Nc1nccs1)c1ccc(C(C)C)cc1,n,n,n,n
SMILES,Pf growth 48h,SARS PLpro yeast,NS1 inh,Pf growth 96h
Cc1ccc(CN2CC(=O)N3[C@H]4c5cc(C)ccc5OC[C@@H]4[C@H](c4ccccc4)[C@]3(C)C2=O)cc1,5.86µM,n,x,n
O=C(NC(c1ccccc1)c1c(O)ccc2ccccc12)c1ccccc1Cl (stereo unspecified),u,n,n,u
O=C(c1ccccc1)c1ccc2nc(-c3ccc(NC(=O)c4ccccc4Br)cc3)[nH]c2c1,u,n,n,u
Cc1ccccc1N=C(NOCc1ccc(Cl)cc1Cl)c1nonc1N,x,n,n,12µM
CCOC(=O)C1CCN(C(=O)C(CCSC)NC(=O)c2ccccc2OC)CC1 (stereo unspecified),u,n,x,n
COc1ccccc1CCNC(=O)C(=O)NCC1OCCCN1S(=O)(=O)c1cc(C)ccc1C (stereo unspecified),u,n,n,u
O=C(CSc1ncn[nH]1)N1N=C2/C(=C/c3ccco3)CCCC2C1c1ccco1 (stereo unspecified),12µM,n,n,x
O=c1[nH]c(=O)n(Cc2ccccc2)c2nc(-c3ccco3)cc(C(F)(F)F)c12,u,n,n,5.9µM
CSc1ccc(CCNC(=O)c2cccc3c2C(=O)N(C2CCCCC2)C3)cc1,u,n,n,10µM
CC1CN(C(=O)CSc2nnc(CNC(=O)c3ccc(S(=O)(=O)N(C)C)cc3)o2)CC(C)O1 (stereo unspecified),n,n,n,n
O=C(NCCN1CCN(C(=O)NC2CCCCC2)CC1)NC1CCCCC1,n,n,n,13µM
Clc1ccc(/C=N/Nc2ncnc3nc[nH]c23)cc1,u,n,n,12µM
O=C(CC1C(=O)Nc2ccccc2N1CC(=O)N1CCCC1)Nc1ccc(Br)cc1 (stereo unspecified),n,n[6.58 µM],x,u
COc1c(F)c(F)cc2c(=O)c(C(=O)O)cn(C3CC3)c12,n[0.00184 µM],n,n,n
Cc1ccc(C(C(=O)NC(C)(C)C)N(Cc2ccco2)C(=O)Cn2nnc(-c3cccs3)n2)cc1 (stereo unspecified),9.28µM,n,n,n
CC(C)COc1ccc(C(=O)OCC(=O)N(C)CC(=O)Nc2ccc(F)cc2)cc1,n,n,x,n
COc1ccc(Cc2nnc(NC(=O)c3ccccc3)s2)cc1OC,n,n,n,n
COCCCNC(c1ccccc1)c1ccncc1 (stereo unspecified),n,n,n,2.6µM
O=C(Nc1cccc(Cl)c1)Nc1csc([N+](=O)[O-])c1,3.7µM,n,n,2.6µM
COc1cc2c(cc1OC)C(COc1ccc(C(C)C)cc1)NCC2 (stereo unspecified),u,n,n,12µM
CCc1ccccc1NC(=O)c1ccc(S(=O)(=O)N2CCCC2)cc1,n,n,n,n
CCOc1ccc(CCNc2ccc3nnc(-c4ccccc4)n3n2)cc1OCC,u,n,n,4.65µM
CC(C)Nc1nc(-c2ccncc2)nc(-c2ccccc2)c1C#N,u,n,n,u
CCOC(=O)CCc1c(C)c2ccc(OCC(=O)N(CC)CC)c(C)c2oc1=O,10µM,n,n,x
Oc1ccccc1-c1nc2c3ccccc3c3ccccc3c2[nH]1,9.3µM,n,n,u
COc1ccc(F)cc1S(=O)(=O)N1CCN(C(=O)c2ccco2)CC1,n,n,n,10µM
CCC(=O)O[C@@]1(C(=O)CCl)C(C)CC2C3CCC4=CC(=O)C=C[C@@]4(C)[C@]3(F)C(O)C[C@]21C (stereo partly specified),6.7µM,x,x,3.4µM
CC(C)(C)NC(=O)C(c1ccncc1)N(Cc1cccs1)C(=O)Cn1nnc(-c2cccs2)n1 (stereo unspecified),2.94µM,n,n,u
COc1cc(-c2nnc(SCC(=O)Nc3ccc(C(=O)O)cc3)o2)cc(OC)c1OC,x,n,x,x
